Screening results: PubChem BioAssay, several laboratories
TNAP act mid DEA = activators of human TNAP at intermediate phosphate acceptor | 64,000 tested, under 10 active | P05186 | AID 813 | purified TNAP, CDP-star luminescence, 100 mM DEA, 30 min; hits give high values; scale: 0 levamisole-inhibited, 1 vehicle-only enzyme | activation factor at 20 µM;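 active means activation factor of at least 2 at 20 µM, relative to controls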
Target sequence (P05186 whole entry, looked up): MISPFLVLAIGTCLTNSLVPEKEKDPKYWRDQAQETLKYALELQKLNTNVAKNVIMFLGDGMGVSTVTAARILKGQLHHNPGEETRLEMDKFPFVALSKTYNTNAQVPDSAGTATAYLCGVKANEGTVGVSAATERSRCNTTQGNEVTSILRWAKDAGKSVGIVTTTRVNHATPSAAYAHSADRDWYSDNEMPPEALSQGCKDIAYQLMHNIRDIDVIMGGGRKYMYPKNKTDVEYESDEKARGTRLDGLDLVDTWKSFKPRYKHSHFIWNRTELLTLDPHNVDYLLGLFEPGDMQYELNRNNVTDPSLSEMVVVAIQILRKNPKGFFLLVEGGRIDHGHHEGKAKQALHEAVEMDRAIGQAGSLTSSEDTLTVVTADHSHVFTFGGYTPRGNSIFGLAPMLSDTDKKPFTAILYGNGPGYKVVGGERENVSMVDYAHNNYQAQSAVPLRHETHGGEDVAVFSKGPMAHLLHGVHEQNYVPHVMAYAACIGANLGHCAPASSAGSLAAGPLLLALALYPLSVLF
Ecoli WT expand = E. coli BW25113 growth inhibition, expanded screen; OD600 absorbance; growth inhibition, % at 100 µM; 98,000 tested, 0.15% active;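 active means growth inhibition above about 50% at one test dose, limit read from the data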;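 further: growth measured after 20 h incubation at 37 °C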
PLAP act = human PLAP activation. purified PLAP enzyme, luminescent substrate read-out; hits give high values. activation fold at 20 µM. 96,000 tested, 1.2% active; in the data active means activation fold above about 2
HePTP inh = human HePTP phosphatase inhibition | P35236 | recombinant HePTP phosphatase activity, OD absorbance | inhibition, % at 20 µM | 110,000 tested, 0.64% active | AID 521; in the data active means inhibition above about 50%
Large screens that a line does not name were inactive. This is a sample that favours compounds with a hit; in the whole collection about 1.3% have one here.

O=C1CC(N2CCC(c3nc4ccccc4o3)CC2)C(=O)N1c1cc(Cl)cc(Cl)c1 (configuration not stated)	none (no result: TNAP act mid DEA, HePTP inh)
COC(=O)c1c(C)oc2cc(Br)c(OC)cc12	none (no result: TNAP act mid DEA, Ecoli WT expand, PLAP act)
CCc1ccc(-c2nc(CN3CCC(C(=O)NCCc4ccc(OC)c(OC)c4)CC3)c(C)o2)cc1	PLAP act 2.4
COc1ccc(C(=O)Nc2ccccc2)cc1NC(=O)C(c1ccccc1)c1ccccc1	none (no result: TNAP act mid DEA, Ecoli WT expand, PLAP act)
COc1ccc(C(=O)N/N=C/c2ccc(N(C)C)cc2)c(OC)c1	none (no result: TNAP act mid DEA, Ecoli WT expand, PLAP act)
CCOC(=O)c1ccc(-n2c(C)nc3ccccc3c2=O)cc1	none
Cc1cc(C)cc(-n2c(C)cc(/C=N/NC(=O)CN(c3c(C)cccc3C)S(C)(=O)=O)c2C)c1	PLAP act 2 (no result: TNAP act mid DEA, HePTP inh)
O/N=C1/CCc2nonc2/C1=N/O	Ecoli WT expand 52
c1ccc2nc3c(nc2c1)CCc1nonc1-3	none
COc1cc(C2C(C#N)=C(N)Oc3n[nH]c(C)c32)cc2c1OCO2 (configuration not stated)	PLAP act 2
CCOc1cc(CNc2ccc(N(C)C)cc2)cc(Br)c1OCC(=O)NC(C)(C)C	none (no result: TNAP act mid DEA, HePTP inh)
CC(=O)Oc1ccccc1/C=C1\CCOC1=O	none (no result: TNAP act mid DEA)
O=C(O)C1Nc2c(Cl)cc(Cl)cc2C2C=CCC12 (configuration not stated)	HePTP inh 103 (no result: TNAP act mid DEA, Ecoli WT expand, PLAP act)
O=C(O)C1C2CCC(O2)C1C(=O)NCc1ccc(F)cc1 (configuration not stated)	HePTP inh 103 (no result: TNAP act mid DEA, Ecoli WT expand, PLAP act)
COc1cc(C2C(C#N)=C(N)Oc3n[nH]c(C)c32)ccc1OC(=O)c1ccccc1 (configuration not stated)	none (no result: TNAP act mid DEA, HePTP inh)
Clc1ccc2nc(N3CCNCC3)nc(-c3ccccc3)c2c1	Ecoli WT expand 55
O=C(N/N=C/c1ccc(OC(=O)c2ccc(Br)cc2)cc1)c1cccc([N+](=O)[O-])c1	HePTP inh 52 (no result: TNAP act mid DEA, Ecoli WT expand, PLAP act)
O=C(O)C1C2CCC(O2)C1C(=O)NCc1ccncc1 (configuration not stated)	none
COc1ccc(C2NC(=S)NC(C)=C2C(=O)OCCOc2ccccc2)cc1 (configuration not stated)	none (no result: TNAP act mid DEA, Ecoli WT expand, PLAP act)
O=C(O)CN1C(=O)/C(=C\c2ccc(-c3cccc4c3C(=O)c3ccccc3C4=O)o2)SC1=S	HePTP inh 101 (no result: TNAP act mid DEA, Ecoli WT expand, PLAP act)
NC(N)=N/N=C/c1ccc(OCc2ccccc2)cc1	Ecoli WT expand 99 (no result: TNAP act mid DEA, HePTP inh)
O=C(NCCCCNc1ccc(C(F)(F)F)cc1[N+](=O)[O-])c1ccc(Cl)cc1	none (no result: TNAP act mid DEA, Ecoli WT expand, PLAP act)
CCN(CC(=O)Nc1ccc(N2CCOCC2)cc1)Cc1nc2ccccc2c(=O)[nH]1	PLAP act 2.1 (no result: TNAP act mid DEA, HePTP inh)
Cc1ccc(-n2c(C)cc(/C=N/NC(=O)CN(c3ccc(C)cc3C)S(C)(=O)=O)c2C)cc1	none (no result: TNAP act mid DEA, HePTP inh)
O=C(CSc1nnc(CN2CCOCC2)n1-c1ccccc1)N1CCc2ccccc21	none
CCN(CC(=O)Nc1ccc2c(c1)OCO2)Cc1nc2ccccc2c(=O)[nH]1	none (no result: PLAP act)
O=C(CN1CCOCC1)Nc1nc(-c2ccc3c(c2)CCN3S(=O)(=O)c2ccccc2)cs1	PLAP act 2
O=c1c(C=NCCCn2ccnc2)c(-c2ccccc2)[nH]n1-c1nc2ccccc2s1	none
Cn1cc(/C=C/c2nc3ccccc3c(=O)n2Cc2ccccc2)c2ccccc21	HePTP inh 104 (no result: TNAP act mid DEA, Ecoli WT expand, PLAP act)
O=c1c2ccccc2nc(/C=C/c2cccc(Br)c2)n1Cc1ccccc1	none (no result: TNAP act mid DEA, Ecoli WT expand, PLAP act)
CCOC(=O)c1ccc(-n2c(-c3ccccc3)nc3ccccc3c2=O)cc1	HePTP inh 98 (no result: TNAP act mid DEA, Ecoli WT expand, PLAP act)
Cc1ccccc1-c1nc(CN2CCC(C(=O)NCc3cccs3)CC2)c(C)o1	PLAP act 2.6 (no result: TNAP act mid DEA, HePTP inh)
COc1cc2nc(CN(C)Cc3nc4ccccc4c(=O)[nH]3)[nH]c(=O)c2cc1OC	none (no result: TNAP act mid DEA, PLAP act, HePTP inh)
O=C(NNC1=C(C(=O)C(F)(F)F)CCC1)c1cccc(Cl)c1	PLAP act 2 (no result: TNAP act mid DEA)
O=C(O)C1Nc2c(O)cccc2C2C=CCC12 (configuration not stated)	none (no result: Ecoli WT expand, PLAP act, HePTP inh)
Brc1ccc(/C=N/N2CCN(Cc3cccc4ccccc34)CC2)s1	none (no result: TNAP act mid DEA, Ecoli WT expand, PLAP act)
COc1cc2nc(CN(C)CC(=O)Nc3ccc(N4CCOCC4)cc3)[nH]c(=O)c2cc1OC	PLAP act 2.3 (no result: Ecoli WT expand)
CC(=NCCCn1ccnc1)c1c(-c2ccccc2)[nH]n(-c2nc3ccccc3s2)c1=O	PLAP act 2 (no result: TNAP act mid DEA, HePTP inh)
Cc1csc(NC(=O)C2CCN(S(=O)(=O)c3ccc4c(c3)oc(=O)n4C)CC2)n1	none (no result: TNAP act mid DEA, HePTP inh)
CCCCCOC(=O)C1=C(C)NC(=S)NC1c1ccccc1 (configuration not stated)	HePTP inh 63 (no result: TNAP act mid DEA, Ecoli WT expand, PLAP act)
CC(C)C(=O)N/N=C/c1ccc(OCc2ccccc2)cc1	none (no result: TNAP act mid DEA, HePTP inh)
CCOCc1nnc(NS(C)(=O)=O)s1	none
CCC1=NN2C(=N)/C(=C/c3ccc(-c4ccc(C(=O)O)cc4)o3)C(=O)N=C2S1	HePTP inh 57 (no result: TNAP act mid DEA, Ecoli WT expand, PLAP act)
Oc1ccccc1N=Cc1c(O)c(I)cc2oc3c(c12)CCCC3	none (no result: TNAP act mid DEA, Ecoli WT expand, PLAP act)
Cc1cccc(C)c1NC(=O)C(C)Oc1cccc(Cl)c1 (configuration not stated)	none (no result: TNAP act mid DEA, Ecoli WT expand, PLAP act)
CCN(CC)S(=O)(=O)c1ccc2oc(C(=O)NCCCN3CCOCC3)c(C)c2c1	PLAP act 2 (no result: TNAP act mid DEA, HePTP inh)
